# Shown is part of a subset that was picked to be rich in hits.
# Tg IFNy HTS = T. gondii growth inhibition with IFN-gamma, primary screen, cell-based. Toxoplasma gondii growth in IFN-gamma-treated host cells; active compounds read low. activity change, negative = inhibition, % (no concentration beside the values). hit rate 3.8% among 69,000; in the data active = activity change below about -70%, passing the limit was not always enough;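 note: host cells are HeLa cells infected with Toxoplasma gondii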
# Starred values were filed as active, the others as inactive; i = inactive; ! = not confirmed by another sample.
SMILES,Tg IFNy HTS
O=c1[nH]c2ccc(S(=O)(=O)NCc3ccccc3)cc2[nH]c1=O,-3
Cn1nccc1-c1nc(NCc2ccccn2)ncc1-c1ccsc1,-93*
Cc1cc(-c2cncnc2)cc(C2CCCN(C(=O)c3ccc4nc(C)sc4c3)C2)n1 (stereo unspecified),39
CC(C)(C)C1CCC(CC2C(=O)C(=O)c3ccccc3C2=O)CC1 (stereo unspecified),-86*
COc1cc(C(=O)Oc2ccc(C3CCCCC3)cc2)cc(OC)c1OC,-94*
CC(=O)N1CC2(CCN(C(=O)C3CCCCC3)CC2)CC1C(=O)O (stereo unspecified),1
CC(=O)N1CCC2(CC1)OC(=O)C(C)=C2C(=O)NCCC1=CCCCC1,42
COc1cc(/C=C/C(=O)N2CCN(CC(=O)N3CCCC3)CC2)cc(OC)c1OC,13
O=S(=O)(Nc1ccc(F)c(Cl)c1)c1ccccc1Oc1ccc(Cl)cc1Cl,51
CCn1ccc(C(=O)N2Cc3cnc(C(C)(C)C)nc3C2)cc1=O,0
CCS(=O)(=O)N1CCC2(CC1)COC(COc1cccnc1)C2 (stereo unspecified),3
O=C(NCCN1CCCCCC1)c1nc(-c2ccc(Cl)cc2)n2c1CCCCC2,-56
COc1ccc(Cn2nc(C(=O)NC3CCCC3)c3c2CCN(C(=O)c2cscn2)C3)cc1,2
CCCNC(=O)c1nc(Nc2ccc(F)cc2)c2ccccc2n1,-33
O=C(OCC(O)CNC12CC3CC(CC(C3)C1)C2)C12CC3CC(CC(C3)C1)C2 (stereo unspecified),-89*
COCCN1C(=O)CCc2cc(NS(=O)(=O)c3ccc(C)cc3)ccc21,39
O=C(CCN1CCOCC1)C1CC2(CO1)CN(Cc1ccccc1)c1ccccc12 (stereo unspecified),4
CN1C[C@H]2C3(CCN(CC4CCOCC4)CC3)CC[C@]2(C(=O)N(C)C)C1,8
O=C(Nc1ccc2ccccc2n1)c1ccc(Cl)cc1,305
C[C@@H]1CN([C@H](C)CO)C(=O)c2cc(NS(=O)(=O)c3ccc(Cl)cc3)ccc2O[C@@H](C)CCCCO[C@@H]1CN(C)C(=O)CCCN(C)C,-16
Cc1nnc2n1N=C(c1ccc(-c3ccc(Cl)c(Cl)c3)o1)CS2,33
Cc1ccc(NS(=O)(=O)c2cc3c4c(c2)CCN4C(=O)CC3)cc1C,-95*
Cc1ccc(CN(CCN(C)C)C(=O)c2cn(C)c3ccccc23)s1,-1
CC(=O)N1CC2(CCN(C(=O)CC(C)n3cncn3)CC2)Nc2ccccc21 (stereo unspecified),6
Cn1c(=O)c(C(=O)NCc2nnc(-c3ccccc3)o2)nc2ccccc21,15
SMILES,Tg IFNy HTS
O=C(Nc1ccncc1)Nc1ccc(-c2nc(N3CCOCC3)nc(N3C4CCC3COC4)n2)cc1,-74*
CO[C@H]1CN(C)C(=O)c2cc(NC(=O)C3CC3)ccc2OC[C@H](C)N(Cc2cc(F)ccc2F)C[C@@H]1C,-72*
Cc1nc(CN2CCOCC3(CN(CCO)CCO3)C2)cs1 (stereo unspecified),1
CCOc1ccc(-c2nc3c(s2)CN(C(=O)Nc2ccc(C)cc2)CC3)cc1,-66
CN(Cc1cc(-c2cccs2)n[nH]1)C(=O)c1onc2ccccc12,7
N#Cc1ccc(N2CCC3(CC2)CC(c2cccnc2)CO3)cc1 (stereo unspecified),-67
O=C(Cn1ncc2c(N3CCN(c4ccccn4)CC3)ncnc21)Nc1cccc(Cl)c1,-50
COc1cc2c(cc1OC)C(C)=NC1(CCCCC1)C2,24
Cc1oc(-c2ccc(C(=O)NCCc3cnc[nH]3)cc2)nc1CN1CCN(c2ccccc2)CC1,-110*
CCN1CC2(CCN(C(=O)C3CCOCC3)CC2)COc2ccccc2S1(=O)=O,-2
NC(=O)c1cnc2n1CCN(C(=O)c1cccc(Cn3cccn3)c1)C2,-29
Cn1c(CCC(=O)NCc2ccccc2N2CCCC2)nc2cc(Cl)ccc21,2
Fc1cnc(N2Cc3cncn3CC(COc3ccccn3)C2)nc1 (stereo unspecified),-3
CCCCN(CCCC)c1ncnc2c1sc1nc3c(cc12)COC(C)(C)C3,-103*
Cc1cccc2cc(CN(Cc3ccccc3)C(=O)Nc3ccc(F)cc3)c(=O)[nH]c12,-104*
CCc1csc(CNC(=O)C2CC(=O)N(CC(C)C)C2)n1 (stereo unspecified),1
CCn1ccnc1CN1CCCC(c2cncc(-c3cccc(Cl)c3)n2)C1 (stereo unspecified),-110*
CCOc1ccc(-c2nc3c(s2)CN(S(=O)(=O)c2ccc(F)cc2F)CC3)cc1,92
C[C@@H]1CCCCO[C@H](CN(C)S(=O)(=O)c2ccc(Cl)cc2)[C@@H](C)CN([C@H](C)CO)C(=O)c2cc(NC(=O)Nc3ccc(C(F)(F)F)cc3)ccc2O1,45
O=C(c1cccc(Cl)c1)N1CCC2(CC1)Nc1ccccc1-n1cccc12,27
CN(C)C(=O)Cc1nnc2n1CCN(Cc1ccsc1)C2,-4
COc1ccc(-c2nc(Nc3ccccc3)c3ccccc3n2)cc1,-38
CC(C)(C)C(=O)C(Cc1c(F)cccc1Cl)C(=O)C(C)(C)C,-24
O=C(Nc1cc(C(F)(F)F)cc(C(F)(F)F)c1)Nc1sccc1Cl,-95*
O=C1NCC2(CCCN(C(=O)c3cc4ccccc4s3)C2)O1 (stereo unspecified),2
SMILES,Tg IFNy HTS
CC(=O)N1CCC(C(=O)NCc2ccccc2)(N(Cc2ccco2)C(=O)c2ccc(Br)cc2)CC1,-30
CCOc1ccc(N(Cc2nc(-c3cccc(C)c3)oc2C)S(=O)(=O)c2ccccc2)cc1,-49
CCCN1C(=O)CCc2cc(NC(=O)c3ccc(C)cc3)ccc21,-47
COc1ccc(Br)cc1-c1nc(Cn2nnc(C(=O)Nc3ccc(F)c(F)c3)c2C)c(C)o1,8
COc1ccc(NC(=O)NCC(c2cccnc2)c2cn(C)c3ccccc23)c(OC)c1 (stereo unspecified),i
CC(C)CN(C[C@@H](O)[C@H](Cc1ccccc1)NC(=O)O[C@H]1CCOC1)S(=O)(=O)c1ccc(N)cc1,-2
COc1ccc(OC)c(NC(=O)c2nc(Nc3ccc(C)cc3)c3ccccc3n2)c1,-45
CCCn1cnnc1CNC1CCc2ccc(OC)cc2C1 (stereo unspecified),5
c1cncc(-c2nc3cc4sc(-c5cccnc5)nc4cc3s2)c1,45
CCCOc1cc2c(cc1CN(C)Cc1cc(=O)[nH]c3ccccc13)OCO2,98
Cc1nn(CCO)cc1CN1CCCN(c2ccccc2)CC1,-1
O=C1c2cccc3cccc(c23)C(=O)N1c1ccc2ncccc2c1,-36
COc1ccc(-c2cc(N)nc(N)n2)cc1,16
Cc1ccc(NC(=O)c2c(O)c3cccnc3n(-c3ccc(F)cc3)c2=O)cc1F,89
COc1ccc2c(c1)NC1(CCN(C(=O)Cc3cccc(F)c3)CC1)c1cccn1-2,33
CCN1c2cc(C)ccc2-n2cccc2C12CCN(S(=O)(=O)c1ccc3c(c1)CCCC3)CC2,-81*
CC1(C(=O)NCc2ccc(F)cc2F)CCN(C(=O)c2ccc(C(C)(C)C)cc2)CC1,-91*
COc1ccc(CCN2C(=O)CSC2c2ccc(OC)c(OC)c2)cc1OC (stereo unspecified),-29
COc1cccc(S(=O)(=O)Nc2ccc3c(c2)C(=O)N(C)C[C@@H](OC)[C@H](C)CN(Cc2ccccc2F)[C@H](C)CO3)c1,-97*
CCn1c(=O)[nH]c2cc(Cl)c(Cl)cc21,-84*!
Cc1ccc(NC(=O)CC(=O)NCCCn2ccnc2)cc1Cl,8
CCCC(=O)N1CCc2c([nH]c3ccccc23)C1c1ccc(OCC)cc1 (stereo unspecified),-37

# Assay outcomes (PubChem)
